Laboratory results as given in PubChem BioAssay (NCI).
Compounds without any hit were thinned out: in the full panel of roughly 79,000, 15% have a hit. The source made the active and inactive calls. No stated cut-off is given here; in the data, active means growth inhibition above about 70%; inactive means the rest.

Tests used:
[1] = NCI Yeast Anticancer Drug Screen. Data for the rad50 strain (AID 155);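 further: 0% = growth of vehicle-only cultures of the same strain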; settings: S. cerevisiae rad50 strain growth inhibition; at 50.0 µM; active compounds read high
Outline: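 DNA repair mutant yeast, compound exposure, growth read-out; inhibition is taken relative to vehicle.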

[2] = NCI Yeast Anticancer Drug Screen. Data for the mec2-1 strain (AID 157); settings: S. cerevisiae mec2-1 strain, at 50.0 µM, active compounds read high
Outline: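 Strain: mec2-1 (DNA repair/cell cycle alteration). Compound exposure, then growth measured; inhibition expressed relative to vehicle.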

[3] = NCI Yeast Anticancer Drug Screen. Data for the sgs1 mgt1 strain (AID 161);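 further: 0% = growth of cultures given vehicle only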; settings: S. cerevisiae sgs1 mgt1 strain, at 50.0 µM, active compounds read high
Outline: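 Read-out: growth inhibition vs vehicle controls. Cells: mutant yeast strain deficient in DNA damage repair.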

[4] = NCI Yeast Anticancer Drug Screen. Data for the cln2 rad14 strain (AID 165);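 further: 0% = growth equal to vehicle treated cultures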; settings: S. cerevisiae cln2 rad14 strain, at 50.0 µM, active compounds read high
Outline: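 Compounds are applied to the cln2 rad14 yeast strain, and growth is then compared with that of vehicle-treated cultures to give inhibition.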

[5] = NCI Yeast Anticancer Drug Screen. Data for the bub3 strain (AID 167); settings: S. cerevisiae bub3 mutant strain, at 50.0 µM, active compounds read high
Outline: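 In this screen, a yeast mutant lacking normal mitotic checkpoint function is challenged with compound. Relative growth versus vehicle gives the inhibition value.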

[6] = NCI Yeast Anticancer Drug Screen. Data for the mlh1 rad18 strain (AID 175); settings: S. cerevisiae mlh1 rad18 strain growth inhibition; at 50.0 µM; active compounds read high
Outline: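 Read-out is yeast growth inhibition, calculated against vehicle-only controls. The compound was applied to a strain engineered with DNA damage repair alterations.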

Measured: growth inhibition

C=CCNC(=O)/C=C/C(=O)O
inactive: [1] -8.15% | [2] 6.85% | [3] 0.35% | [4] 4.45% | [5] 12.5% | [6] 6.15%

CC(=O)NC1=NN(C(C)=O)C(C)(c2ccccc2)S1=O (configuration not stated)
inactive: [1] 9.65% | [2] -1.25% | [3] 3.7% | [4] 10% | [5] -3.95% | [6] 14.7%

O=C1/C(=C/c2ccc3c(c2)OCO3)CC/C1=C\c1ccc2c(c1)OCO2
inactive: [1] -10.2% | [2] 5.35% | [3] -19.7% | [4] -55.6% | [5] -13.7% | [6] -26.9%

O=C1O/C(=C2/OC(=O)c3ccccc32)c2ccccc21
inactive: [1] -8.05% | [2] -7.95% | [3] -3.75% | [4] -44% | [5] 14.5% | [6] -0.65%

O=[N+]([O-])c1cc2ccccc2nc1-c1ccccc1
inactive: [1] 15.6% | [2] 4.2% | [3] -0.55% | [4] 6.95% | [5] 7.2% | [6] 6.15%

O=C(c1ccc(Cl)cc1)c1cc([N+](=O)[O-])cc([N+](=O)[O-])c1
inactive: [1] -0.35% | [2] 3% | [3] -2.45% | [4] -49.6% | [5] 22.8% | [6] -8.75%

CCC(C)(O)CCC(C)(O)CC (configuration not stated)
inactive: [1] 27.6% | [2] 5.4% | [3] 14.9% | [4] -14.7% | [5] 20% | [6] 9.25%

COc1ccc(-c2c(O)c3cccc(-c4ccccc4)c3oc2=O)cc1
inactive: [1] 2.7% | [2] 6.7% | [3] -2.9% | [4] 2.95% | [5] 15% | [6] 7.5%

COc1ccc(/C=N/NC(N)=S)cc1
inactive: [1] 24.1% | [2] 14.6% | [3] 28.6% | [4] -13% | [5] 12.8% | [6] 46.6%

CC1CCCN2C(=O)CN(Cc3ccccc3)CC(=O)N12 (configuration not stated)
inactive: [1] 9.85% | [2] -3.3% | [3] -8.55% | [4] 13.4% | [5] 3.1% | [6] -4.45%

NC(=O)c1ccccc1NC(=O)C(=O)Cc1nc2ccccc2[nH]c1=O
inactive: [1] -2.55% | [2] -1.55% | [3] 11.7% | [4] 12.7% | [5] 1.25% | [6] 6.15%

COC(=O)C(/C(=N/N)C(=O)Nc1cc(Cl)ccc1Cl)c1nc2ccc([N+](=O)[O-])cc2[nH]c1=O (configuration not stated)
inactive: [1] -10.6% | [2] -13.3% | [3] 7.3% | [4] 10.5% | [5] 13.9% | [6] 15.6%

OC(CNc1ccc(Cl)nn1)c1ccccc1 (configuration not stated)
inactive: [1] -3.35% | [2] -10.3% | [3] 21% | [4] 13.4% | [5] 9.7% | [6] -15.2%

CCCCCCC(=O)CC(SCCS)c1ccc(Cl)c(Cl)c1 (configuration not stated)
inactive: [1] 4.65% | [2] 16.2% | [3] -4.3% | [4] 5.8% | [5] -1.4% | [6] 6.3%

Nc1ccc(C(=O)NN2C(=O)C(Cl)C2c2ccc(O)cc2)cc1 (configuration not stated)
inactive: [1] -1.75% | [2] -1.45% | [3] -17.2% | [4] -3.05% | [5] 4.8% | [6] -25.6%

C/C(=N/NC(N)=O)c1ccc([N+](=O)[O-])o1
inactive: [1] 29.9% | [2] 9.9% | [3] 30.8% | [4] 16.1% | [5] 14.9% | [6] 47.2%

COc1ccc(-c2cc(-c3ccccc3)n(C3OC(COC(C)=O)C(OC(C)=O)C(OC(C)=O)C3OC(C)=O)c(=S)c2C#N)cc1 (configuration not stated)
inactive: [1] 5% | [2] -11.8% | [3] -8.6% | [4] -25.4% | [5] 26.5% | [6] -5.2%

CCC(=O)C1CCCCN1 (configuration not stated)
inactive: [1] 10.7% | [2] 17.1% | [3] -11.1% | [4] -48.4% | [5] -3.15% | [6] 3%

C=C(C)C(O)C(O)C(=C)C (configuration not stated)
inactive: [1] -6.35% | [2] -17.8% | [3] -15.6% | [4] -1.7% | [5] 12.9% | [6] -4%

CC1CN(CCCOC(=O)Nc2cccc3ccccc23)CCN1Cc1ccccc1 (configuration not stated)
active: [1] 81.2% | [2] 94% | [3] 95.8% | [4] 97.7% | [5] 82% | [6] 95.8%

COc1ccc(C(O)C(=O)c2nc3ccc([N+](=O)[O-])cc3[nH]c2=O)cc1 (configuration not stated)
inactive: [1] -16.5% | [2] -49.5% | [3] -29.5% | [4] -22.1% | [5] -36.5% | [6] -5.2%

Cc1ccc(S(=O)(=O)N2CN3CN(C2)CN(S(=O)(=O)c2ccc(C)cc2)C3)cc1
inactive: [1] 0.4% | [2] -26.9% | [3] -9.15% | [4] 9.05% | [5] 6.4% | [6] -4.2%

c1ccc2[nH]c(N=Nc3cccc4c(N=Nc5cc6ccccc6[nH]5)cccc34)cc2c1
inactive: [1] 5.1% | [2] -11.4% | [3] -13.7% | [4] 18.1% | [5] -2.6% | [6] 8.65%

N#Cc1nc(Nc2cccc3ccccc23)sc1N
inactive: [1] 8.2% | [2] 14.8% | [3] 20.9% | [4] 12.1% | [5] 15.7% | [6] 51.1%

CCOc1ccc(C(=O)OC(C)C)cc1
inactive: [1] 26.5% | [2] 4.15% | [3] 1.9% | [4] 2.7% | [5] -2.45% | [6] 6.15%

Cc1c(C(=O)OCCCl)c(=O)n(-c2ccccc2)n1C
inactive: [1] -43.4% | [2] -56.2% | [3] 4.7% | [4] 19.6% | [5] -33.5% | [6] -0.55%

O=[N+]([O-])c1cc(F)ccc1Sc1ccccc1
inactive: [1] 49.2% | [2] 23.4% | [3] 38.9% | [4] 39.8% | [5] 20.6% | [6] 40.6%

O=S(=O)(OCC1CC2CCC1CC2)c1ccc(Br)cc1 (configuration not stated)
inactive: [1] -17.1% | [2] 1.9% | [3] 9.35% | [4] 0.8% | [5] 10.2% | [6] -22.9%

COc1cc(-c2cc(=O)c3c(O)c(OC)c(OC)cc3o2)ccc1O
inactive: [1] -34.3% | [2] -40.2% | [3] -28.5% | [4] -22.1% | [5] -36.6% | [6] -41.5%

Cc1c(C2CCC(=O)C2)c2ccccc2n1C (configuration not stated)
inactive: [1] -3.05% | [2] -23.3% | [3] -4.6% | [4] 15.4% | [5] 2.1% | [6] 3.5%

Cn1c2ccccc2c2c3ccc[n+](C)c3ccc21
inactive: [1] 8% | [2] -2.9% | [3] 8.7% | [4] -57.5% | [5] -0.1% | [6] 2.1%

CCOC(=O)c1ccc(N2C(=O)C(Cl)(c3ccccc3)C2c2ccco2)cc1 (configuration not stated)
inactive: [1] 16.2% | [2] 9.85% | [3] -1.65% | [4] 9.1% | [5] 12.4% | [6] 10.5%

N#CC(C#N)=CN1CCNC1=S
inactive: [1] 14.3% | [2] -1.2% | [3] 20.4% | [4] 16.6% | [5] 17.6% | [6] 17.6%

O=C(Cc1ccccc1)Nc1ccc(Br)cc1
inactive: [1] 6.15% | [2] 15.8% | [3] 15.5% | [4] -16.1% | [5] 13.7% | [6] 8.55%

O=C1OC(c2ccccc2)=C/C1=C/c1ccc(Cl)cc1
inactive: [1] -1.2% | [2] -17.6% | [3] -6.65% | [4] -6.2% | [5] -7.3% | [6] -8.3%

Cc1cc(NS(=O)(=O)c2ccc(NC(=O)c3ccc(Cl)c4c(Nc5ccc(S(N)(=O)=O)cc5)c5ccccc5nc34)cc2)no1
inactive: [1] 34% | [2] 36.8% | [3] 33.5% | [4] 46.2% | [5] 31.4% | [6] 68.1%

COc1ccc2c(c1)SC1=NNC(=O)CN12
inactive: [1] -21.6% | [2] -27.6% | [3] -9.45% | [4] -39.1% | [5] -12.2% | [6] -22.9%
